We go through 40 compounds from PubChem BioAssay (NCATS).

Records with an inconclusive call do not appear. A number with no mark means an inactive call. Active and inactive are the calls of the source. The call rests on the fitted dose curve; tested in HEK293 reporter line.

Experiment [1] is described as follows: qHTS for Inhibitors of the Functional Ribonucleoprotein Complex (vRNP) of Lassa (LASV) Arenavirus: LASV Primary Screen - GLuc reporter signal (AID 1347082). Further: nearly all actives have a fitted effect of over 60% in size. As to conditions: LASV minigenome vRNP, Gaussia luciferase reporter; series mostly up to 57.5 µM. (In general: qHTS replaces the single test concentration by a dilution series.)
The nature of experiment [2]: qHTS for Inhibitors of the Functional Ribonucleoprotein Complex (vRNP) of Lassa (LASV) Arenavirus: Viability assay - alamar blue signal for LASV Primary Screen (AID 1347083). Further: nearly all actives have a fitted effect of over 80% in size. Further: potency means the concentration at half of the fitted maximal effect. As to conditions: cell viability, alamar blue fluorescence (LASV minigenome counter-screen); series mostly up to 57.5 µM.
The nature of experiment [3]: qHTS for Inhibitors of the Functional Ribonucleoprotein Complex (vRNP) of Lymphocytic Choriomeningitis Arenaviruses (LCMV): Viability assay - alamar blue signal for LCMV Primary Screen (AID 1347085). Further: nearly all actives have a fitted effect of over 80% in size. Further: potency means the concentration at half of the fitted maximal effect. Particulars: alamar blue viability counter-screen, LCMV vRNP screen cells; series mostly up to 57.5 µM.
On the % scale 0 is the no-effect control and ±100 the full control effect.

Turning to `C[C@H]1O[C@@H](n2cc(F)c(=O)[nH]c2=O)[C@H](O)[C@@H]1O`, the Potency result in experiment [1], in experiment [2] and in experiment [3] was “inactive” in each case.
As for `O=P(O)(O)C(O)(Cn1ccnc1)P(=O)(O)O`, the Potency result in experiment [1], in experiment [2] and in experiment [3] was “inactive” each time.
For the compound `Cc1cc(OI)c(C(C)C)cc1-c1cc(C(C)C)c(OI)cc1C`, the Potency entry in experiment [1], in experiment [2] and in experiment [3] was “inactive” each time.
For `CCOC(N)=O`, the Potency result in experiment [1], in experiment [2] and in experiment [3] was “inactive” throughout.
Regarding `CC(=O)OCC1=C(C(=O)O)N2C(=O)[C@@H](NC(=O)Cc3cccs3)[C@H]2SC1`, the Potency entry in experiment [1], in experiment [2] and in experiment [3] was “inactive” in each case.
As for `c1ccc2c(c1)CCCC2C1=NCCN1` (stereo not given), the Potency result in experiment [1], in experiment [2] and in experiment [3] was “inactive” each time.
Take `C=CC(N)CCC(=O)O` (stereo not given): the Potency result in experiment [1], in experiment [2] and in experiment [3] was “inactive” in each case.
For `Cc1ccc(Cl)c(Nc2ccccc2C(=O)O)c1Cl`, the Potency entry in experiment [1], in experiment [2] and in experiment [3] was “inactive” each time.
`CCc1cccc(CC)c1NC(=O)CN(CC(=O)O)CC(=O)O`: the Potency entry in experiment [1], in experiment [2] and in experiment [3] was “inactive” in each case.
With `O=C(O)CCCCC(=O)O`, the Potency result in experiment [1], in experiment [2] and in experiment [3] was “inactive” throughout.
On to `O=C(O)Cc1cn(-c2ccccc2)nc1-c1ccc(Cl)cc1`, for which the Potency entry in experiment [1], in experiment [2] and in experiment [3] was “inactive” throughout.
As to `COc1cnc(NS(=O)(=O)c2ccc(N)cc2)nc1`, the Potency entry in experiment [1], in experiment [2] and in experiment [3] was “inactive” each time.
As to `CCCCCCCCCCCCSCCOCCO`, the Potency entry in experiment [1], in experiment [2] and in experiment [3] was “inactive” throughout.
Turning to `O=C(O)Cc1sc(-c2ccccc2)nc1-c1ccc(Cl)cc1`, the Potency result in experiment [1], in experiment [2] and in experiment [3] was “inactive” throughout.
Turning to `CN1CCN2c3ncccc3Cc3ccccc3C2C1` (stereo not given), the Potency result in experiment [1], in experiment [2] and in experiment [3] was “inactive” each time.
On to `CCC(C(=O)OCCN(CC)CC)c1ccccc1` (stereo not given), for which the Potency entry in experiment [1], in experiment [2] and in experiment [3] was “inactive” each time.
With `O=C(O)Cn1cnnn1`, the Potency result in experiment [1], in experiment [2] and in experiment [3] was “inactive” each time.
Regarding `CCCCOC(=O)c1ccc(O)cc1`, the Potency entry in experiment [1], in experiment [2] and in experiment [3] was “inactive” each time.
In the case of `O=C1OC(CN2CCOCC2)CN1/N=C/c1ccc([N+](=O)[O-])o1` (stereo not given), the Potency entry in experiment [1], in experiment [2] and in experiment [3] was “inactive” throughout.
Turning to `O=C(O)Cc1csc(-c2ccc(Cl)cc2)n1`, the Potency entry in experiment [1], in experiment [2] and in experiment [3] was “inactive” in each case.
As to `COc1c2occc2cc2ccc(=O)oc12`, the Potency entry in experiment [1], in experiment [2] and in experiment [3] was “inactive” in each case.
For the compound `CCCCCCCCCCCCCCCC(=O)O`, the Potency result in experiment [1], in experiment [2] and in experiment [3] was “inactive” in each case.
`C=C[C@H]1CN2CC[C@H]1C[C@H]2[C@H](O)c1ccnc2ccc(OC)cc12`: the Potency entry in experiment [1], in experiment [2] and in experiment [3] was “inactive” each time.
As for `NC(=O)NC(=O)Cc1ccccc1`, the Potency result in experiment [1], in experiment [2] and in experiment [3] was “inactive” in each case.
`CC(C)(Oc1ccc(Cl)cc1)C(=O)O`: the Potency result in experiment [1], in experiment [2] and in experiment [3] was “inactive” throughout.
Consider `CC(C)Cn1cnc2c(N)nc3ccccc3c21`, for which the Potency entry in experiment [1], in experiment [2] and in experiment [3] was “inactive” throughout.
On to `Nc1ccc(S(=O)(=O)Nc2ccnn2-c2ccccc2)cc1`, for which the Potency result in experiment [1], in experiment [2] and in experiment [3] was “inactive” throughout.
Consider `C#C[C@]1(O)CC[C@H]2[C@@H]3CCc4cc(OC5CCCC5)ccc4[C@H]3CC[C@@]21C`, for which the Potency entry in experiment [1], in experiment [2] and in experiment [3] was “inactive” each time.
For `CC(C(=O)O)c1ccc(C(=O)c2ccccc2)s1` (stereo not given), the Potency entry in experiment [1], in experiment [2] and in experiment [3] was “inactive” in each case.
Turning to `O=C(Nc1ccc(Cl)c(Cl)c1)C1CC1`, the Potency entry in experiment [1], in experiment [2] and in experiment [3] was “inactive” each time.
With `CCCCCN(CCCOC)C(=O)C(CCC(=O)O)NC(=O)c1ccc(Cl)c(Cl)c1` (stereo not given), the Potency entry in experiment [1], in experiment [2] and in experiment [3] was “inactive” throughout.
For `S=P(N1CC1)(N1CC1)N1CC1`, the Potency result in experiment [1], in experiment [2] and in experiment [3] was “inactive” each time.
As to `CO[C@H]1C[C@@H]2CC[C@@H](C)[C@@](O)(O2)C(=O)C(=O)N2CCCC[C@@H]2C(=O)O[C@H]([C@@H](C)C[C@@H]2CC[C@H](O)[C@H](OC)C2)CC(=O)[C@H](C)C=C(C)[C@@H](O)[C@@H](OC)C(=O)[C@H](C)C[C@H](C)C=CC=CC=C1C`, in experiment [1], the Potency entry was “inactive”. Besides, the results for the Potency in experiment [2] and in experiment [3] were 2.7 nM (active) and 12.2 nM (active), respectively.
Consider `Oc1c(Br)cc(Br)c2cccnc12`, for which the Potency result in experiment [1], in experiment [2] and in experiment [3] was “inactive” throughout.
As for `Cc1cc2c(cc1CC(=O)c1sccc1S(=O)(=O)Nc1onc(C)c1Cl)OCO2`, the Potency entry in experiment [1], in experiment [2] and in experiment [3] was “inactive” throughout.
With `CCOC(=O)c1cnc2c(cnn2CC)c1NN=C(C)C`, the Potency result in experiment [1], in experiment [2] and in experiment [3] was “inactive” in each case.
On to `C[N+]1(C)CCCC(OC(=O)C(O)(c2ccccc2)c2ccccc2)C1` (stereo not given), for which the Potency entry in experiment [1], in experiment [2] and in experiment [3] was “inactive” each time.
In the case of `CCCCCCCCCCOc1cc2c(=O)c(C(=O)OCC)c[nH]c2cc1OCC`, in experiment [1], the activity change, negative = inhibition was -8.32% [at 5.82 µM]. Also, in experiment [2], the activity change, negative = reduced viability was 1.68% [at 5.82 µM]. Also, the activity change, negative = lower viability in experiment [3] is 5.24% [at 5.82 µM].
`CC(=O)Oc1cccc2c1C(=O)c1c(OC(C)=O)cc(C(=O)O)cc1C2=O`: the Potency entry in experiment [1], in experiment [2] and in experiment [3] was “inactive” in each case.
Consider `CCS(=O)(=O)CCn1c([N+](=O)[O-])cnc1C`, for which the Potency entry in experiment [1], in experiment [2] and in experiment [3] was “inactive” in each case.
